Test results from PubChem BioAssay.
For part of these data: Entries with a potency or affinity are not part of this list. Calls of active or inactive are those of the source. Unless noted, how the calls were made is not given here.

Assays:
[1] = antimalarial activity against Dd2 strain (AID 2302;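 active means growth inhibition above 50% at the single 2 µM test dose, taken to imply half-maximal potency below 2 µM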;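 further: 0% = DMSO untreated growth and 100% = chloroquine plus artemisinin killed control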); settings: P. falciparum Dd2 in RBCs, LDH growth readout, 72 h; at 2 µM; stronger effect = higher value
[2] = human hepatoma cell viability loss – ATP luminescence, cytotoxicity control for P. falciparum antimalarial project, primary screen (AID 2303;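 active means inhibition above 50%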;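 further: 0% = DMSO wells and 100% = digitonin-killed cells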); settings: HepG2 viability, 24-48 h, at 10 µM, stronger effect = higher value
[3] = molecular target: L-lactate dehydrogenase (Plasmodium falciparum (isolate CDC / Honduras)) (UniProt Q27743); assay: PfLDH activity inhibition – cell lysate, 3D7 strain, counter-screen for P. falciparum growth inhibition project (AID 2304);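 further: 0% = vehicle and 100% = reference inhibitor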; settings: P. falciparum 3D7 crude extract, LDH APAD/NBT absorbance; at 2 µM; stronger effect = higher value
Chain of L-lactate dehydrogenase (Plasmodium falciparum (isolate CDC / Honduras)) (Q27743 whole entry, looked up): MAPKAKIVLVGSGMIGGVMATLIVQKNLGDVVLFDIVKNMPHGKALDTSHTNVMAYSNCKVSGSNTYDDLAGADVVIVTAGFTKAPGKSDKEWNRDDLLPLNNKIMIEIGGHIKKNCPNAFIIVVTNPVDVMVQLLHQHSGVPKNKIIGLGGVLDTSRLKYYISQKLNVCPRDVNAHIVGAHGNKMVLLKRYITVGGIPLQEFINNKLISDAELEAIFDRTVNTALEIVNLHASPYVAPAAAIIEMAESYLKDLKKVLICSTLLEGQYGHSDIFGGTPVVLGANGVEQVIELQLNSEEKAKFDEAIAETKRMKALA

[4] = inhibition of 3D7 malaria parasite growth – strain 3D7 (AID 2306);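 further: 0% = DMSO wells and 100% = chloroquine plus artemisinin control wells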; settings: P. falciparum 3D7 erythrocytic growth, LDH absorbance, 72 h; at 2 µM; stronger effect = higher value
[5] = molecular target: Calcium-dependent protein kinase 1 (Plasmodium falciparum (isolate 3D7)) (UniProt P62344); assay: PfCDPK1 kinase inhibitors, biochemical, TCAMS library (AID 1159585; cut-off not given, nearly all actives have IC50 up to about 0.98 µM;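 further: inhibitors leave more ATP so luminescence rises with inhibition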); settings: recombinant PfCDPK1, Kinase-Glo ATP depletion luminescence
Chain of Calcium-dependent protein kinase 1 (Plasmodium falciparum (isolate 3D7)) (P62344 whole entry, looked up): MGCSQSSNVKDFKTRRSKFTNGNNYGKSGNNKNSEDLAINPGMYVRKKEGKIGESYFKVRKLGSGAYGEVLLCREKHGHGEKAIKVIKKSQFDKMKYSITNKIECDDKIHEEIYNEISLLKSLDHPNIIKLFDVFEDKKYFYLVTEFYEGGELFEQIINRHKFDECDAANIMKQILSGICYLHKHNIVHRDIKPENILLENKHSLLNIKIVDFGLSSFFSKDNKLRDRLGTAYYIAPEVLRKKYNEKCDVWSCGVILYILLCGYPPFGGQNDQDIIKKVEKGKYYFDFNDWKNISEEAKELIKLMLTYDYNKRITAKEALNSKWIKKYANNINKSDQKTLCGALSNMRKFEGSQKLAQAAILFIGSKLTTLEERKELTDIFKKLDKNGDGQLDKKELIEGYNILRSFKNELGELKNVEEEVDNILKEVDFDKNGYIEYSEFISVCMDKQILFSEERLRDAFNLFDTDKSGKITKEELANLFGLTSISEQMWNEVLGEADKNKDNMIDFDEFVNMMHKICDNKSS

[6] = molecular target: Plasmodium falciparum protein kinase 6 (PK6, PF3D7_1337100) (UniProt Q8IDW1); assay: PfPK6 kinase inhibitors, biochemical, TCAMS library (AID 1159586); settings: recombinant PfPK6, Kinase-Glo ATP depletion luminescence
Chain of Plasmodium falciparum protein kinase 6 (PK6, PF3D7_1337100) (Q8IDW1 1-305): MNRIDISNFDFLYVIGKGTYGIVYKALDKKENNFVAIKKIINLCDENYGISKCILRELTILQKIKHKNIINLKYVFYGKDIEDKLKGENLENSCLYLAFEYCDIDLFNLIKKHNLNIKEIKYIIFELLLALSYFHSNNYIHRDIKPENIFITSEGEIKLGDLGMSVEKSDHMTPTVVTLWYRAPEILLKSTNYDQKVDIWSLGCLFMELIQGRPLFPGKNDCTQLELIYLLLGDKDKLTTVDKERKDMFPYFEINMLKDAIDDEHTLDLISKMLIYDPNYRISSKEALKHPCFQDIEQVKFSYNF

[7] = molecular target: Protein kinase 7 (PK7), Plasmodium falciparum 3D7 (PF3D7_0213400) (UniProt Q7YTF7); assay: inhibition of Plasmodium PK7 catalytic activity – biochemical, TCAMS antimalarial set, Kinase-Glo luminescence (AID 1159587); settings: recombinant PfPK7, Kinase-Glo ATP depletion luminescence
Chain of Protein kinase 7 (PK7), Plasmodium falciparum 3D7 (PF3D7_0213400) (Q7YTF7 1-343): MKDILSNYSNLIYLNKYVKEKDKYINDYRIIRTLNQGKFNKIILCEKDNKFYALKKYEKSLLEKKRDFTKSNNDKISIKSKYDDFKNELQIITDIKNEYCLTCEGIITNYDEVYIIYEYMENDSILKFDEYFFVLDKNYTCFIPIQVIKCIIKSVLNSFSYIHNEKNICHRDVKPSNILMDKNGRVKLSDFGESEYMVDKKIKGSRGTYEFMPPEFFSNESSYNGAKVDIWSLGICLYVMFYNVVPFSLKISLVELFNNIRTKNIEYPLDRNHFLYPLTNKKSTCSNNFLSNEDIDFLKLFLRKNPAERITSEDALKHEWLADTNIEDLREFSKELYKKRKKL

[8] = molecular target: Calcium-dependent protein kinase 4 (Plasmodium falciparum (isolate 3D7)) (UniProt Q8IBS5); assay: PfCDPK4 kinase inhibitors, biochemical, TCAMS library (AID 1159588; cut-off not given, nearly all actives have IC50 up to about 0.91 µM); settings: recombinant PfCDPK4, Kinase-Glo ATP depletion luminescence
Chain of Calcium-dependent protein kinase 4 (Plasmodium falciparum (isolate 3D7)) (Q8IBS5 whole entry, looked up): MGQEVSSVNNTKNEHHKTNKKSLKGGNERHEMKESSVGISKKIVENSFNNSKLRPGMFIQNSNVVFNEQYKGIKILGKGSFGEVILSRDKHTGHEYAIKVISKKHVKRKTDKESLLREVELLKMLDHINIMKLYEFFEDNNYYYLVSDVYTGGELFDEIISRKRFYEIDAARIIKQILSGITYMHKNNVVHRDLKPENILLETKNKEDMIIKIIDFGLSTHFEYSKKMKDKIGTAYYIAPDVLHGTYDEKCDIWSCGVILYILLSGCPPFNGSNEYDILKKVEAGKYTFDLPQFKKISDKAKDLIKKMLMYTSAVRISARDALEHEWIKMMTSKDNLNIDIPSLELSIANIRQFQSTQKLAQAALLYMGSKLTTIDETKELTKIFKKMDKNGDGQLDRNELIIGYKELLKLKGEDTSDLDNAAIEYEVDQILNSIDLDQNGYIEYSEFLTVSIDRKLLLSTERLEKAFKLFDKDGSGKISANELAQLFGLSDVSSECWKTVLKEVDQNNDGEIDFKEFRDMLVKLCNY

Cc1ccc(NCC(=O)Nc2ccc(F)c(Cl)c2)cc1S(=O)(=O)N1CCOCC1
inactive: inhibition [2] 2% | inhibition [3] 0% | outcome [5] | outcome [6] | outcome [7] | outcome [8]
active: growth inhibition [1] 97% | growth inhibition [4] 98%

CN(C)Cc1ccc(-c2ccc3ccnc(N)c3c2)cc1
active: growth inhibition [1] 100% | growth inhibition [4] 100%
inactive: inhibition [2] 20% | inhibition [3] -1% | outcome [5] | outcome [6] | outcome [7] | outcome [8]

CS(=O)(=O)c1ccc(-n2nc(C(F)(F)F)cc2-c2ccc(/C=N/OCC(=O)O)o2)cc1
active: growth inhibition [4] 87%
inactive: growth inhibition [1] 0% | inhibition [2] -15% | inhibition [3] -7% | outcome [5] | outcome [6] | outcome [7] | outcome [8]

CCNc1cc(C(=O)N[C@@H](Cc2ccccc2)[C@H](O)CNCc2cc(OC)cc(OC)c2)cc(N2CCCS2(=O)=O)c1
inactive: inhibition [2] -4% | inhibition [3] -2% | outcome [5] | outcome [6] | outcome [7] | outcome [8]
active: growth inhibition [1] 86% | growth inhibition [4] 99%

N#Cc1ccc2c(c1)CCN(CCC1CCC(NC(=O)c3ccc(-c4ccccn4)s3)CC1)CC2 (stereo not drawn)
active: growth inhibition [4] 92%
inactive: growth inhibition [1] 9% | inhibition [2] 16% | inhibition [3] 1% | outcome [5] | outcome [6] | outcome [7] | outcome [8]

CCCN(CCC)CCCNc1ccc(C(=O)Nc2ccc(C(C)C)cc2)cc1[N+](=O)[O-]
inactive: growth inhibition [1] 38% | inhibition [2] 17% | inhibition [3] -8% | outcome [5] | outcome [6] | outcome [7] | outcome [8]
active: growth inhibition [4] 98%

O=C(N[C@@H](Cc1ccccc1)[C@H](O)CNC1CCOCC1)c1cc(C2CCCC2)cc(N2CCCCS2(=O)=O)c1
active: growth inhibition [1] 98% | growth inhibition [4] 100%
inactive: inhibition [2] 3% | inhibition [3] -1% | outcome [5] | outcome [6] | outcome [7] | outcome [8]

Cc1cc(NN=Cc2cccc([N+](=O)[O-])c2)c2ccc(C(F)(F)F)cc2n1
active: growth inhibition [1] 51% | growth inhibition [4] 101%
inactive: inhibition [2] 2% | inhibition [3] 1% | outcome [5] | outcome [6] | outcome [7] | outcome [8]

N#Cc1ccc2c(c1)CCN(CCC1CCC(NC(=O)/C=C/c3cnc4ccccc4c3)CC1)CC2 (stereo not drawn)
active: growth inhibition [4] 87%
inactive: growth inhibition [1] 21% | inhibition [2] 22% | inhibition [3] -1% | outcome [5] | outcome [6] | outcome [7] | outcome [8]

COc1ccc(C2CCN(CCN3CCC(NC(=O)c4ccc(-c5cccc(C(F)(F)F)c5C(F)(F)F)cc4)CC3)CC2)c(OC)c1
inactive: inhibition [2] 35% | inhibition [3] -4% | outcome [5] | outcome [6] | outcome [7] | outcome [8]
active: growth inhibition [1] 61% | growth inhibition [4] 102%

CCN(CC)C(=NCCCCCCN=C(/N=C(/N)Nc1ccc(Br)cc1)N(CC)CC)/N=C(/N)Nc1ccc(Br)cc1
inactive: inhibition [2] -7% | inhibition [3] -5% | outcome [5] | outcome [6] | outcome [7] | outcome [8]
active: growth inhibition [1] 95% | growth inhibition [4] 96%

CC(C)CCNCC(O)Cn1c2ccc(Cl)cc2c2cc(Cl)ccc21 (stereo not drawn)
active: growth inhibition [1] 99% | growth inhibition [4] 99%
inactive: inhibition [2] 36% | inhibition [3] 3% | outcome [5] | outcome [6] | outcome [7] | outcome [8]

COc1ccc2ncc(F)c(CCN3CCC(NCc4ccc5c(c4)CCO5)CC3)c2n1
inactive: growth inhibition [1] 30% | inhibition [2] 20% | inhibition [3] 3% | outcome [5] | outcome [6] | outcome [7] | outcome [8]
active: growth inhibition [4] 100%

Fc1ccc2nc(-c3ccc(-c4ccc(CN5CCN(CCN6CCOCC6)CC5)cc4)s3)[nH]c2c1
inactive: inhibition [2] 39% | inhibition [3] -3% | outcome [5] | outcome [6] | outcome [7] | outcome [8]
active: growth inhibition [1] 98% | growth inhibition [4] 99%

COc1ccc(C2CC(c3ccccc3)=NN2C(=O)c2ccc(Br)o2)cc1 (stereo not drawn)
inactive: growth inhibition [1] 45% | inhibition [2] 6% | inhibition [3] -6% | outcome [5] | outcome [6] | outcome [7] | outcome [8]
active: growth inhibition [4] 96%

O=C(CCCCCNC(=O)c1ccc(O)c(-c2ccc(Cl)c(Cl)c2)c1)NCc1cccc2ccccc12
inactive: growth inhibition [1] 15% | inhibition [2] 2% | inhibition [3] -2% | outcome [5] | outcome [6] | outcome [7] | outcome [8]
active: growth inhibition [4] 99%

CCOc1ccc(C(=O)Nc2cc(Br)c3c(c2)CNCC3)cc1C(F)(F)F
active: growth inhibition [4] 98%
inactive: growth inhibition [1] 22% | inhibition [2] 15% | inhibition [3] 6% | outcome [5] | outcome [6] | outcome [7] | outcome [8]

CS(=O)(=O)c1ccc2c(c1)CCN(CCC1CCC(NC(=O)C(=Cc3cccc(C#N)c3)c3ccc(-c4ccccc4)cc3)CC1)CC2 (stereo not drawn)
active: growth inhibition [4] 99%
inactive: growth inhibition [1] 13% | inhibition [2] 24% | inhibition [3] -6% | outcome [5] | outcome [6] | outcome [7] | outcome [8]

Fc1ccc2nc(-c3ccc(-c4cccc(CN5CCC(CCN6CCCCC6)CC5)c4)cc3)[nH]c2c1
active: growth inhibition [1] 100% | inhibition [2] 96% | growth inhibition [4] 101%
inactive: inhibition [3] 5% | outcome [5] | outcome [6] | outcome [7] | outcome [8]

CCN(CCCN1CCCCC1)c1cc(C)nc(Nc2ccc3c(c2)CCC3)n1
active: growth inhibition [1] 93% | growth inhibition [4] 100%
inactive: inhibition [2] 32% | inhibition [3] 5% | outcome [5] | outcome [6] | outcome [7] | outcome [8]

FC(F)(F)c1cccc(CCNc2nccc(NCc3ccccc3Cl)n2)c1
inactive: growth inhibition [1] 38% | inhibition [2] 31% | inhibition [3] 1% | outcome [5] | outcome [6] | outcome [7] | outcome [8]
active: growth inhibition [4] 89%

CCNc1cc(C(=O)N[C@@H](Cc2cccc(Cl)c2)[C@H](O)CNC(C)CCCC(C)C)cc(N2CCCCS2(=O)=O)c1 (stereo partly drawn)
active: growth inhibition [1] 78% | growth inhibition [4] 98%
inactive: inhibition [2] 7% | inhibition [3] -1% | outcome [5] | outcome [6] | outcome [7] | outcome [8]

CCCC(=O)Nc1ccc(OCCCCN(CC(C)(C)C)c2ccc(C#N)c(C(F)(F)F)c2)cc1
inactive: inhibition [2] 9% | inhibition [3] -1% | outcome [5] | outcome [6] | outcome [7] | outcome [8]
active: growth inhibition [1] 69% | growth inhibition [4] 83%

COc1cc2nc(N3CCC(CCCC4CCNCC4)CC3)nc(NCc3ccccn3)c2cc1OC
inactive: growth inhibition [1] 6% | inhibition [2] 2% | inhibition [3] 3% | outcome [5] | outcome [6] | outcome [7] | outcome [8]
active: growth inhibition [4] 101%

Cc1ccccc1Cc1cccc(/N=C(\N)Nc2ccc(Cl)cc2)n1
active: growth inhibition [1] 56% | growth inhibition [4] 91%
inactive: inhibition [2] 48% | inhibition [3] -7% | outcome [5] | outcome [6] | outcome [7] | outcome [8]

CCCN(CCC)S(=O)(=O)c1ccc(C(=O)Nc2nc3ccc(-c4cc(=O)[nH]c(Nc5ccccc5Cl)n4)cc3[nH]2)cc1
active: growth inhibition [1] 98% | growth inhibition [4] 100%
inactive: inhibition [2] 1% | inhibition [3] -4% | outcome [5] | outcome [6] | outcome [7] | outcome [8]

O=C(c1ccco1)N1CCN(c2ccc([N+](=O)[O-])c(NC3CC3)c2)CC1
active: growth inhibition [1] 99% | growth inhibition [4] 101%
inactive: inhibition [2] -8% | inhibition [3] 0% | outcome [5] | outcome [6] | outcome [7] | outcome [8]

O=C(c1ccccc1[N+](=O)[O-])N(Cc1ccccc1)c1ccccn1
inactive: growth inhibition [1] -2% | inhibition [2] 0% | inhibition [3] -1% | outcome [5] | outcome [6] | outcome [7] | outcome [8]
active: growth inhibition [4] 91%

COc1ccc(C2N=C(N)N=C(N)N2OCc2ccccc2)cc1OC (stereo not drawn)
inactive: growth inhibition [1] 2% | inhibition [2] 1% | inhibition [3] 0% | outcome [5] | outcome [6] | outcome [7] | outcome [8]
active: growth inhibition [4] 95%

Cc1noc(C)c1-c1cccc(CNCc2ccc(-c3cccc(-c4nc5ccc(C(F)(F)F)cc5[nH]4)c3)cc2)c1
inactive: inhibition [2] 37% | inhibition [3] 3% | outcome [5] | outcome [6] | outcome [7] | outcome [8]
active: growth inhibition [1] 97% | growth inhibition [4] 101%

COc1ccc2nccc([C@@H](O)CN3CCC(NC(=O)C(=O)c4c[nH]c5c(C)cccc45)CC3)c2c1
inactive: inhibition [2] 17% | inhibition [3] -3% | outcome [5] | outcome [6] | outcome [7] | outcome [8]
active: growth inhibition [1] 94% | growth inhibition [4] 102%

CS(=O)(=O)Nc1cccc(-c2cnc3[nH]cc(-c4ccc(C(=O)O)c(F)c4)c3c2)c1
active: growth inhibition [1] 76% | growth inhibition [4] 99%
inactive: inhibition [2] 27% | inhibition [3] 5% | outcome [5] | outcome [6] | outcome [7] | outcome [8]

O=C(Nc1cccc(CN2CCCN(Cc3ccc4c(c3)OCO4)CC2)c1)c1ccc2ccccc2c1
active: growth inhibition [4] 86%
inactive: growth inhibition [1] 14% | inhibition [2] 7% | inhibition [3] -2% | outcome [5] | outcome [6] | outcome [7] | outcome [8]

O=C(Nc1ccc(-c2nc3ccccc3[nH]2)cc1)C1CCN(Cc2ccccc2)CC1
inactive: inhibition [2] 12% | inhibition [3] 4% | outcome [5] | outcome [6] | outcome [7] | outcome [8]
active: growth inhibition [1] 82% | growth inhibition [4] 100%

CS(=O)(=O)Nc1ccc(-c2cnc3[nH]cc(-c4ccc(C(=O)O)cc4)c3c2)cc1
inactive: growth inhibition [1] 45% | inhibition [2] -15% | inhibition [3] -1% | outcome [5] | outcome [6] | outcome [7] | outcome [8]
active: growth inhibition [4] 95%

CN(C)C(=S)N=Nc1c(O)[nH]c2ccccc12
active: growth inhibition [1] 96% | growth inhibition [4] 95%
inactive: inhibition [3] 2% | outcome [5] | outcome [6] | outcome [7] | outcome [8]

CC1CCN(Cc2cccc(C(=O)NCc3ccc(F)c(-c4cccc(CN5CCN[C@@H](C)C5)c4)c3)c2)CC1
inactive: inhibition [2] 26% | inhibition [3] 2% | outcome [5] | outcome [6] | outcome [7] | outcome [8]
active: growth inhibition [1] 64% | growth inhibition [4] 91%

COc1ccc2c(c1CNCCCCCCNCc1c(OC)ccc3c1CCCC3)CCCC2
active: growth inhibition [4] 94%
inactive: growth inhibition [1] 7% | inhibition [3] 6% | outcome [5] | outcome [6] | outcome [7] | outcome [8]

CCC(CC)CN1C(=O)C(C)(c2ccccc2)N=C1N (stereo not drawn)
active: growth inhibition [4] 84%
inactive: growth inhibition [1] 11% | inhibition [2] 1% | inhibition [3] -2% | outcome [5] | outcome [6] | outcome [7] | outcome [8]

CC(C)(Oc1c(C2CCN(CCCCNC(=O)c3ccc(-c4ccc(Cl)cc4)cc3)CC2)ccc2c1CCCC2)C(N)=O
inactive: growth inhibition [1] 5% | inhibition [3] 1% | outcome [5] | outcome [6] | outcome [7] | outcome [8]
active: inhibition [2] 100% | growth inhibition [4] 93%
